Source: PubChem BioAssay (NCI)
Compounds without any hit were thinned out: in the full panel of roughly 79,000, 15% have a hit. Active and inactive are the calls of the source. No stated cut-off is given here; in the data, active means growth inhibition above about 70%; inactive means the rest.

What was measured:
[1] = NCI Yeast Anticancer Drug Screen. Data for the rad50 strain (AID 155);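 further: 0% = growth of vehicle-only cultures of the same strain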; conditions: S. cerevisiae rad50 strain growth inhibition; at 50.0 µM; active compounds read high
In short: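 A DNA repair-deficient yeast mutant serves as the test organism; compound-induced growth inhibition is calculated against vehicle-treated cells.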

[2] = NCI Yeast Anticancer Drug Screen. Data for the mec2-1 strain (AID 157); conditions: S. cerevisiae mec2-1 strain, at 50.0 µM, active compounds read high
In short: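 Yeast mec2-1 mutant treated with compound. Readout: growth inhibition vs vehicle controls.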

[3] = NCI Yeast Anticancer Drug Screen. Data for the sgs1 mgt1 strain (AID 161);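 further: 0% = growth of cultures given vehicle only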; conditions: S. cerevisiae sgs1 mgt1 strain, at 50.0 µM, active compounds read high
In short: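 Inhibition of yeast growth, normalised to vehicle-treated controls, is reported for a strain bearing genetic alterations in DNA damage repair.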

[4] = NCI Yeast Anticancer Drug Screen. Data for the cln2 rad14 strain (AID 165);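 further: 0% = growth equal to vehicle treated cultures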; conditions: S. cerevisiae cln2 rad14 strain, at 50.0 µM, active compounds read high
In short: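 cln2 rad14 yeast strain; compound exposure; growth inhibition read vs vehicle controls.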

[5] = NCI Yeast Anticancer Drug Screen. Data for the bub3 strain (AID 167); conditions: S. cerevisiae bub3 mutant strain, at 50.0 µM, active compounds read high
In short: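 Inhibition values come from growth of compound-treated mutant yeast normalised to vehicle-treated controls.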

[6] = NCI Yeast Anticancer Drug Screen. Data for the mlh1 rad18 strain (AID 175); conditions: S. cerevisiae mlh1 rad18 strain growth inhibition; at 50.0 µM; active compounds read high
In short: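 Yeast w/ defined DNA-repair lesions; compound exposure; growth vs vehicle controls → % inhibition.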

Measured: growth inhibition

O=S1(=O)CC(N2CCCCC2)C=C(c2ccccc2)O1 (centres undefined)
inactive: [1] 37.1% | [2] 0.25% | [3] 14.3% | [4] 15.2% | [5] 12.7% | [6] 34.2%

CCN(CC)CCN(C)c1ccccc1
inactive: [1] 9.85% | [2] 4.35% | [3] -2.05% | [4] -1.05% | [5] -0.1% | [6] 0.3%

COC1(OC)CCC2C1C1CCC(OC)(OC)C21 (centres undefined)
inactive: [1] 1.7% | [2] -3.35% | [3] 11.3% | [4] 8.75% | [5] 3.4% | [6] -17.4%

Cc1cn(C2CC(O)C(CO)O2)c(=O)nc1NCC12CC3CC(CC(C3)C1)C2 (centres undefined)
inactive: [1] -1.7% | [2] 11.8% | [3] -1.1% | [4] -1.1% | [5] -0.8% | [6] -2.25%

CCC/C=C(\CC)COC(=O)Nc1ccccc1
inactive: [1] -1.15% | [2] -19.6% | [3] -9.55% | [4] -47.9% | [5] -31.1% | [6] -1.75%

COc1ccc(C=Nc2ccc(O)cc2)cc1
inactive: [1] 5.45% | [2] -2.3% | [3] -8.35% | [4] 34.1% | [5] -22.6% | [6] -13.9%

O=[N+]([O-])c1nccn1COCCI
inactive: [1] 7.25% | [2] 15.4% | [3] -0.2% | [4] 3.3% | [5] 7.75% | [6] 52.3%

CCCCSc1nc2c(=O)[nH][nH]c(=O)c2n1Cc1ccccc1
inactive: [1] 11.9% | [2] 3.45% | [3] 23.2% | [4] 14.7% | [5] -0.8% | [6] 1.5%

Cc1cc(C)c2ccc(NN=O)nc2n1
inactive: [1] 11.4% | [2] 9.75% | [3] 18.9% | [4] 19.1% | [5] 13.2% | [6] 25.7%

Cc1cc(COCCN(C)C)on1
inactive: [1] -3.5% | [2] 14.2% | [3] 14.9% | [4] -3.95% | [5] 11.8% | [6] 4.35%

CC(=O)c1ccc(N=NN2CCCC2)cc1
inactive: [1] 30.2% | [2] 8.35% | [3] 17.1% | [4] 31.4% | [5] 34.2% | [6] 2.7%

CCOC(=O)NN(C(=O)OCC)C(C(=O)c1ccccc1)N(NC(=O)OCC)C(=O)OCC
inactive: [1] 27.6% | [2] 9.9% | [3] 16.9% | [4] 46.4% | [5] 20.9% | [6] 22.4%

SCc1ccc(-c2ccc(CS)cc2)cc1
inactive: [1] 4.65% | [2] 2.55% | [3] 40% | [4] 39.8% | [5] 39.1% | [6] 23.3%

OC1C(O)C2OC(c3ccccc3)OC2C2OC(c3ccccc3)OC12 (centres undefined)
inactive: [1] 7.1% | [2] -4.85% | [3] 0.95% | [4] 0.1% | [5] -15.4% | [6] -2.35%

CC(C)=CCN(N=O)c1ncnc2nc[nH]c12
inactive: [1] -10.1% | [2] 31.1% | [3] -24.8% | [4] -2.5% | [5] 18.9% | [6] 9.85%

CC(Nc1ccc(Br)cc1[N+](=O)[O-])C(=O)O (centres undefined)
inactive: [1] 22.1% | [2] 11.6% | [3] 58.2% | [4] 19.1% | [5] 30.8% | [6] 6.95%

CC1(C)C2C/C(=N/O)C(=O)C1C2 (centres undefined)
inactive: [1] -4.5% | [2] 4.05% | [3] 8.8% | [4] 14.6% | [5] -16.9% | [6] -20.2%

CC1(C)CCCCC1/C=C/C(CC(O)(C(F)(F)F)C(F)(F)F)=N\Nc1ccc([N+](=O)[O-])cc1[N+](=O)[O-] (centres undefined)
inactive: [1] 15.1% | [2] 9.1% | [3] 4.65% | [4] 18.1% | [5] 16.1% | [6] 26.6%

CCC(C)C(N=C1N=CNC2=NC=NC12)C(=O)O (centres undefined)
inactive: [1] 0.45% | [2] -27.8% | [3] -2.6% | [4] 6.5% | [5] -10.6% | [6] -4.1%

Cc1ccccc1NC(=O)Oc1ccc2c(C)cc(=O)oc2c1
inactive: [1] -3% | [2] 12.2% | [3] 14.4% | [4] -17.2% | [5] 14.3% | [6] 24.9%

O=C1CC2(CCCC2)CC(=O)N1
inactive: [1] -11.2% | [2] -11.4% | [3] -15.6% | [4] -29.4% | [5] 6.4% | [6] -8.1%

C=C1C(=O)OC2C1C(OC(=O)/C(=C/C)COC(C)=O)CC1(CO1)C1C(OC(=O)/C(=C/C)CO)C=C(C)C21 (centres undefined)
inactive: [1] -20.6% | [2] -19% | [3] -21.1% | [4] 1.55% | [5] -41.1% | [6] -8.05%

CCC(=O)c1nc(N)[nH]c1CC
inactive: [1] -36.7% | [2] -21.6% | [3] -12.1% | [4] -44.3% | [5] -3% | [6] -6.45%

Nc1nc2c(c(-c3ccc(Cl)cc3)n1)CN(CCCC(=O)O)C2=O
inactive: [1] -1.8% | [2] 13.9% | [3] 7.4% | [4] -0.15% | [5] 2.35% | [6] 10.7%

O=C1NC(=S)S/C1=C\c1ccc2c(c1)OCO2
inactive: [1] -22.1% | [2] -21.3% | [3] -4.8% | [4] -2% | [5] -8.05% | [6] -7.55%

CN=Cc1c(O)ccc2ccccc12.[Cu+2]
inactive: [1] 15.3% | [2] 7.6% | [3] 1.7% | [4] 6.45% | [5] -32.9% | [6] 52.9%

C/C=C(\C)C(=O)OC1C2C(C)=CC(=O)C(O)C2(C)C2C3(O)OCC24C1OC(=O)C(OC(C)=O)C4C(C)C3O (centres undefined)
active: [1] 91.9% | [2] 93.3% | [3] 92.8% | [4] 91.8% | [5] 91.7% | [6] 91.6%

O=C1Oc2cc3c(c4cccc1c24)OCN(c1ccc(Cl)cc1)C3
inactive: [1] 38.6% | [2] 29.9% | [3] 53.1% | [4] 33% | [5] 33% | [6] 37.5%

COC(CN1C(=O)CSC1=S)OC
inactive: [1] 10.8% | [2] -1.65% | [3] 27.1% | [4] 17.2% | [5] 29.1% | [6] -6.8%

Cc1cnc2cc(Cl)ccc2c1SCC(=O)O
inactive: [1] 3.6% | [2] -39.7% | [3] -42.9% | [4] -24.4% | [5] -36.6% | [6] 1.05%

Cc1ccc2nc(NS(=O)(=O)c3cc(C)c(Cl)cc3S)[nH]c2c1
inactive: [1] 9.35% | [2] 4.35% | [3] 9.1% | [4] 8.25% | [5] 16.4% | [6] 39.9%

Cc1c(N/C=C(\C#N)C(=O)c2ccc(Cl)cc2)c(=O)n(-c2ccccc2)n1C
inactive: [1] -8.15% | [2] 6.6% | [3] -7.25% | [4] 27.2% | [5] 2.35% | [6] 30.9%

C=C1CCc2ccccc2C1=O
inactive: [1] 23.4% | [2] -4% | [3] 4.25% | [4] -5.55% | [5] 7.15% | [6] 13.6%

CCCCNC(=O)CSc1cc(Cl)c(Cl)cc1Cl
inactive: [1] 15.2% | [2] 9.1% | [3] 16.6% | [4] 19.1% | [5] 25.6% | [6] 13.2%

COc1ccc(-c2cc(=O)c3cccnc3[nH]2)cc1
inactive: [1] 30.1% | [2] 12.9% | [3] 32.4% | [4] 0.7% | [5] 12.2% | [6] 21.1%

C=C(Br)C[N+](CC)(CC)CC
inactive: [1] -14.3% | [2] -3.3% | [3] -9.4% | [4] 15.8% | [5] -8.85% | [6] -9.25%

Cc1ccccc1NC=O
inactive: [1] -26% | [2] -19.2% | [3] -44.5% | [4] 5.9% | [5] -36.5% | [6] -13%

C/C(=N\N=C(N)N)c1ccc(NC(=S)Nc2ccccc2)cc1
inactive: [1] 5.4% | [2] 3.85% | [3] 26.2% | [4] -19.9% | [5] 3.5% | [6] 9.5%

O=C1CC2c3ccccc3C(O)(CC1=O)c1ccccc12
inactive: [1] 16.2% | [2] 6.7% | [3] 11.7% | [4] 15.2% | [5] -16.6% | [6] 19.2%
